The campaign covered roughly 310,000 compounds. About 14,000 (4.5%) showed an effect of 50% or more. The effect is printed as a negative number. The entries come from a sample that favours strong results as a whole.
Target: human ether-à-go-go-related gene (hERG) potassium channel (human, UniProt Q12809)
Assay: primary screen, population patch clamp on CHO cells stably expressing hERG; higher = less effect of the substance
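Further: peak tail current of the secondary pulse compared with the same well before compound.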

Chain of human ether-à-go-go-related gene (hERG) potassium channel (Q12809 whole entry, looked up): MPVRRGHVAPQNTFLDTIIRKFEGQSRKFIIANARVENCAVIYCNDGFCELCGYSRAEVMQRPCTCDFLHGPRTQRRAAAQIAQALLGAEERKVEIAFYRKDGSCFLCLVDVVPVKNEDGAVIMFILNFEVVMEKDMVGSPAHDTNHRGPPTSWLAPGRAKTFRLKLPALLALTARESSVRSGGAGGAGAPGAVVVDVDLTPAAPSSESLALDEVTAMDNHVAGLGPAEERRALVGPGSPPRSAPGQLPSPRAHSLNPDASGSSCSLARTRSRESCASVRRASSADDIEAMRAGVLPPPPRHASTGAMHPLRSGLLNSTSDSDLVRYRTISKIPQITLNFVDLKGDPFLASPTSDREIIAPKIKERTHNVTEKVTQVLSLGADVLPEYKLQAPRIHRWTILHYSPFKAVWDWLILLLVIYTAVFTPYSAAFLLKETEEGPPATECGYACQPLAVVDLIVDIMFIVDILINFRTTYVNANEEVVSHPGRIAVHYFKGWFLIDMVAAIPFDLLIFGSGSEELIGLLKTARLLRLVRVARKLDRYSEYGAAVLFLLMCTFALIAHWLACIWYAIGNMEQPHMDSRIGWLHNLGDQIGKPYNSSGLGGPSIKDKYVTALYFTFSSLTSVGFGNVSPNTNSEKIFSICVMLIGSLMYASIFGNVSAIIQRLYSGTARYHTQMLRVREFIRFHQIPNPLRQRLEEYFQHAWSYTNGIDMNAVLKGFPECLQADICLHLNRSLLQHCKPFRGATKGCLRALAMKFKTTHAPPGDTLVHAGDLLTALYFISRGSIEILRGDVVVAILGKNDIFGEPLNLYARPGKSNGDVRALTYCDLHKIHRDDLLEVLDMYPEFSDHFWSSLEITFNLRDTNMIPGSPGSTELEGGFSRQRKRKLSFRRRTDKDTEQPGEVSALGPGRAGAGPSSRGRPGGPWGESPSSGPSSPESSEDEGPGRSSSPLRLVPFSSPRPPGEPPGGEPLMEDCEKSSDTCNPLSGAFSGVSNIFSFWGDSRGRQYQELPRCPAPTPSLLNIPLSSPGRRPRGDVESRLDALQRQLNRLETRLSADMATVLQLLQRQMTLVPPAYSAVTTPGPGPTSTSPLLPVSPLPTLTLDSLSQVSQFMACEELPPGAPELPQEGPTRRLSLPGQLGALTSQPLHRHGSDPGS

| SMILES | hERG current change (%, negative = inhibition) at 10uM |
| --- | --- |
| O=C(Cn1cnc2ccccc21)N/N=C/C(Br)=C/c1ccccc1 | 5.98% |
| CCOC(=O)C1(Cc2ccc(Cl)cc2)CCN(Cc2cn(CC)nc2C)CC1 | -67.7% |
| Cn1cc(CN2CC3C[C@@H]4CC2C[C@H](C3)C4)c(-c2ccc3c(c2)OCCO3)n1 | -8.66% |
| Cc1cccnc1NC(=O)c1cccc(S(=O)(=O)N2CCCC2)c1 | -8.13% |
| CC(C)Cc1cc(CN2CCC(CO)(Cc3cccc(C(F)(F)F)c3)CC2)[nH]n1 | -78% |
| COc1cccc(CC2(CO)CCCN(Cc3cn[nH]c3-c3ccc(F)cc3)C2)c1 (centres unmarked) | 6.58% |
| COC(=O)c1[nH]c2cc(OC)ccc2c1NC(=O)CN1CCN(c2cccc(C)c2)C(C)C1 (centres unmarked) | -0.154% |
| CCOC(=O)C1(CC2CCCCO2)CCN(S(=O)(=O)c2ccc(C)s2)CC1 (centres unmarked) | 9.12% |
| Cc1ccc(C(C(=O)NC2CCCC2)N(C(=O)c2csnn2)C2CCCC2)o1 (centres unmarked) | -4.91% |
| CC(C)CC(=O)Nc1ccc(-c2nc3ccccc3c(=O)[nH]2)cc1 | 26.7% |
| O=C(CSc1nc2ccccc2c(=O)[nH]1)N1CCN(c2ccccc2)CC1 | 14.1% |
| Cc1cccc(CCNC(=O)CCNS(=O)(=O)c2cc(Br)cnc2N)c1 | -5.7% |
| CC(C)=CCOc1c2occc2cc2ccc(=O)oc12 | -17.9% |
| COC(=O)[C@@H](NC(=O)c1ccc2c(c1)S(=O)(=O)c1ccccc1C2=O)C(C)C | 8.57% |
| COc1ccc(C(C)=O)cc1CSc1nc2cc(Cl)ccc2o1 | 9.66% |
| CCOC(=O)c1c(C)[nH]c(C(=O)COC(=O)c2ccccn2)c1C | -17% |
| COC(=O)C1CN(C(=O)COc2ccc(Cl)cc2Cl)c2ccccc2O1 (centres unmarked) | -2.51% |
| COc1ccccc1CCC(=O)Nc1ncc(C)s1 | 16.3% |
| CC(=O)c1ccc(N2CCN(C(=O)C3CCCN(c4ncnc5c4nc4n5CCCCC4)C3)CC2)cc1 (centres unmarked) | -75.4% |
| COc1ccc(S(=O)(=O)N2CCCC(C(=O)NCc3ccco3)C2)cc1OC (centres unmarked) | 10.1% |
| Fc1ccc(OCCOCCN2CCCC2)cc1 | -12.6% |
| CCOC(=O)C1CCCN(CCC(=O)Nc2cccc(C)c2)C1.Cl (centres unmarked) | -24.5% |

| SMILES | hERG current change (%, negative = inhibition) at 10uM |
| --- | --- |
| CN1CCN(C(=O)/C=C/c2ccc(Cl)cc2)CC1 | -44.8% |
| Cc1cccc(OCC(=O)N2CCN(S(C)(=O)=O)CC2)c1 | 11.2% |
| Cc1cc(NCc2ccccn2)nc2ccccc12 | -15.4% |
| N#CCOc1coc(CN2CCN(c3cccc(Cl)c3)CC2)cc1=O | -0.696% |
| Cc1cc(=O)n2nc(N3CCCC(C(=O)N4CCN(c5ccccc5)CC4)C3)sc2n1 (centres unmarked) | -53.5% |
| O=C(CN(Cc1ccccc1)S(=O)(=O)c1ccc(Br)cc1)NCC1CCCO1 (centres unmarked) | -77.2% |
| Cc1sc2ncnc(OCC(=O)N3CCN(C(=O)c4ccco4)CC3)c2c1C | -30.8% |
| CN(CCOc1ccccc1)C(=O)C1CCN(C(=O)c2ccc(F)cc2)CC1 | -19.9% |
| CC(=O)Nc1ccc(OCc2cnc(Cl)s2)cc1 | 11.3% |
| Cc1ccc(Cl)cc1N1CCN(CC(O)COCc2ccco2)CC1.O=C(O)C(=O)O (centres unmarked) | -73.1% |
| COc1ccc(/C=C/C(=O)OCc2cccc([N+](=O)[O-])c2)cc1 | -9.66% |
| O=S(=O)(c1ccccc1)N1CCN(C2CCN(Cc3ccccc3)CC2)CC1 | -64% |
| Cc1c(C(=O)N(Cc2ccncc2)CC2CCCO2)oc2c(F)cccc12 (centres unmarked) | -27.1% |
| O=c1oc2ccccc2c2c1ncn2C1CCCCC1 | -51.7% |
| O=C(Nc1ccc2c(c1)OCCO2)c1ccc(Br)cc1 | -3.81% |
| COc1ccc(CCn2c(=N)c(C(=O)NCC3CCCO3)cc3c(=O)n4cccc(C)c4nc32)cc1OC (centres unmarked) | -80.9% |
| CCCNC(=O)c1cc2ccccc2c(=O)o1 | 10.8% |
| CCOc1ccc(C(NC(=O)c2ccco2)c2ccc(OC)c(OC)c2)cc1 (centres unmarked) | -39.9% |
| COc1ccc(NC(C)=O)cc1NC(=O)CSc1nnc(-c2ccccn2)n1C | -7.69% |
| O=C(c1cc(-c2ccc(O)cc2)on1)N1CCCc2ccccc21 | -29.5% |
| CCOC(=O)n1c(=O)n(C)c2ccc(Br)cc21 | -7.75% |
| COc1ccc(S(=O)(=O)N2CCN(c3ccccn3)CC2)cc1OC | -12% |

Source: article PMC4336329 (PLoS ONE, 2015)
